# Hits are enriched below; roughly 4% of the tested compounds scored in any of these assays.
# GDH-TPI inh: GDH-TPI coupled enzyme inhibition counter-screen; hit rate 1.2% among 360,000; inhibition, % at 4.8 µM; GDH-TPI coupled enzyme counterscreen, NADH absorbance; in the data active = inhibition above about 30%;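 note: 0% = DMSO wells and 100% = wells lacking the enzyme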
# Mtb bLac sens: beta-lactam sensitization of Mtb H37Rv; M. tuberculosis H37Rv growth with meropenem, percent inhibition; AID 434955; inhibition, % at 25 µM; hit rate 0.27% among 330,000; call rule not given here;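 note: growth measured after seven days incubation then overnight dye step; 0% = bacteria only wells and 100% = bacteria with antibiotic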
# Rv3671c protease: inhibits the M. tuberculosis serine protease Rv3671c. P9WHR9. inhibition, % at 5.96 µM. hit rate 0.048% among 320,000; in the data active = inhibition above about 38%;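 note: extracellular domain of Rv3671c used as enzyme; 0% = enzyme with DMSO and 100% = no enzyme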
# RecA intein inh: inhibitors of M. tuberculosis RecA intein splicing. inhibition, % (test concentration not listed). P9WHJ3. cell-free RecA intein splicing, fluorescence. hit rate 0.75% among 290,000. AID 2221; in the data active = inhibition above about 30%;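 note: 0% = vehicle wells and 100% = reference inhibitor control wells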
# Mtb UGM inh: inhibitors of M. tuberculosis UDP-galactopyranose mutase; P9WIQ1; AID 504406; inhibition, % at 10 µM; purified UGM, fluorescence polarization probe displacement; hit rate 0.06% among 320,000; in the data active = inhibition above about 10%, passing the limit was not always enough
# FBA Mtb inh: Mtb fructose-bisphosphate aldolase inhibition. hit rate 2.3% among 360,000. P9WQA3. inhibition, % at 1 µM. purified M. tuberculosis FBA, fluorescence read-out; in the data active = inhibition above about 27%;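 note: 0% = vehicle and 100% = reference inhibitor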
# An asterisk follows results filed as active; i = inactive; ? = inconclusive; . = not tested or not shown; + = active, no number.
SMILES,GDH-TPI inh,Mtb bLac sens,Rv3671c protease,RecA intein inh,Mtb UGM inh,FBA Mtb inh
COc1ccccc1NC(=S)N1CC(C)OC(C)C1 (stereo not drawn),6.2,-4.9,-3.0,1.3,0.6,0.5
COc1cc(-c2cc(C(=O)O)c3cc4c(cc3n2)OCCO4)cc(OC)c1OC,20.0,4.5,2.2,.,1.6,-2.9
S=c1nc(-c2ccccc2)n(CCN2CCOCC2)c2c1CCCC2,50.6*,?,0.2,-1.8,5.1,4.4
Cc1ccc(/C=N/N=C2/NC(=O)C(CC(=O)Nc3ccc(Cl)cc3)S2)o1 (stereo not drawn),41.2*,-6.3,-0.3,0.4,-0.9,-0.7
COc1ccccc1CCNC(=O)C(=O)NCC1CCCN1S(=O)(=O)c1ccccc1 (stereo not drawn),5.2,0.8,-0.1,0.8,1.8,0.6
COc1ccc(CNC(=O)CCSCc2ccccc2C)cc1,-0.6,-4.2,10.7,1.9,1.7,-5.2
CCOC(=O)c1ccc(-c2ccc3c(c2)CCC3)nc1C,-1.0,64.5,3.1,-0.9,-3.1,3.9
O=C(NC1CCCCC1)C(CCc1ccccc1)N1CCc2ccccc2C1 (stereo not drawn),.,.,.,.,.,-2.0
CC(C)CCNC(=O)c1c(N)n(CC2CCCO2)c2nc3ccccc3nc12 (stereo not drawn),11.7,38.2,-44.1,-77.4,-3.6,18.8
COCc1cc(C)n(CC(=O)N/N=C/c2ccc(-c3ccc(Cl)c(C(=O)O)c3)o2)c(=O)c1C#N,68.9*,3.0,-2.1,-1.8,-2.5,5.2
COc1ccc(CC(=O)Nc2ccc(-c3csc(C)n3)cc2)cc1,4.0,22.3,-11.2,-0.4,2.0,3.5
CCCc1cc(=O)oc2cc(OCC(=O)N3CCN(C(=O)C4COc5ccccc5O4)CC3)ccc12 (stereo not drawn),2.4,30.2,-2.3,-0.6,-1.1,23.8
Cc1cc(=O)oc2c3c(cc(OCC(=O)N[C@@H](Cc4ccccc4)C(=O)O)c12)OC(C)(C)CC3,22.2,0.4,3.8,-0.3,0.3,+
Cc1cccc(/C=C/C(=O)c2ccc([N+](=O)[O-])o2)c1,29.1,99.8,-9.4,-0.9,3.9,3.2
O=[N+]([O-])c1cccc(/C=C/c2nc[nH]c2[N+](=O)[O-])c1,42.0*,-4.7,-8.0,-1.9,-1.7,-10.7
COc1ccc2oc(-c3ccccc3)c(C(=O)O)c2c1,8.8,4.0,-6.7,-6.5,1.9,+
CCCCCC(=O)N1C[C@@H](O)[C@H](n2cc(C3CC3)nn2)C[C@@H]1c1ccc(C)cc1,9.9,.,.,.,.,0.6
Cc1ccc(C(=O)NCCn2c(N)c(C#N)c3nc4ccccc4nc32)cc1,10.2,?,-0.7,-1.5,-1.3,160.9*
CCC(=O)Oc1ccc(C(=O)Nc2cccc(C(=O)c3ccccc3)c2)cc1,-5.3,-1.7,-26.4,35.9*,2.4,0.7
COc1ccc(OC)c(-n2c(C)cc(/C=C3\C(=N)N4N=C(CC(=O)N5CCOCC5)SC4=NC3=O)c2C)c1,31.0*,-1.0,-3.0,2.1,1.4,1.4
COc1ccc2c(c1)cc(C(=O)N/N=C/c1c(O)c(C(=O)O)cc3ccccc13)n2C,31.9*,1.1,18.8,-15.7,-3.3,-1.8
COc1cc2c(cc1OC)-c1nc3ccccc3c(=O)n1C(C)(C)C2,39.1*,90.8,-11.6,2.8,-1.0,5.2
CCC(=O)Oc1ccc2c(c1)OC1(OC(C)=O)OC(C)CC1=C2C (stereo not drawn),21.0,20.1,10.6,-48.3,-2.4,+
CCCc1cc(=O)oc2c(C)c(O[C@@H]3O[C@H](CO)[C@@H](O)[C@H](O)[C@H]3O)ccc12,12.0,?,5.9,-0.4,0.4,2.9
CC(=O)NCCn1c(SCC(=O)c2ccccc2)nc2ccccc2c1=O,32.7*,3.3,-0.2,-2.6,0.6,-0.2
SMILES,GDH-TPI inh,Mtb bLac sens,Rv3671c protease,RecA intein inh,Mtb UGM inh,FBA Mtb inh
CCn1ccnc1CN1CCCC(C(=O)c2ccc3cc(OC)ccc3c2)C1 (stereo not drawn),-0.6,84.9,3.3,1.8,0.2,23.9
CCOC(=O)C(=O)N(C)c1c(CC)nc2c(OCc3ccc(OC)cc3)cccn12,3.1,.,.,.,.,0.2
CC1(C)CC(=O)C(C=Nc2ccc3cn[nH]c3c2)=C(O)C1,39.3*,-6.8,-5.6,4.1,-2.4,4.2
N#Cc1c(N)n(CCNC(=O)c2ccc(Cl)cc2)c2nc3ccccc3nc12,18.2,-0.8,-12.0,-67.5,2.7,199.1*
O=C(COc1ccc([N+](=O)[O-])cc1)Nc1nnc(-c2cccnc2)s1,35.1*,-1.4,-1.4,-0.9,3.3,-2.0
Cc1[nH]n(-c2ccccc2)c(=O)c1/C=C1/C=c2ccccc2=N1,6.1,.,.,34.5*,.,-10.4
CC(=O)NC(NC(C)=O)c1ccc(N(C)C)cc1,46.8*,6.3,-12.5,-1.8,1.4,-1.7
CCc1cc(=O)oc2c3c(cc(OCC(=O)Nc4cccnc4)c12)OC(C)(C)CC3,23.5,3.0,-6.3,8.7,-1.9,34.2*
Cc1cccc(C(=O)OCC(=O)NC(=O)NC2CCCCC2)c1,-9.1,.,.,.,.,-2.1
CCOc1ccc(CCNC(=O)COC(=O)c2nccnc2N)cc1OCC,8.6,-1.4,11.0,-3.0,2.2,17.7
COc1cc(/C=C2\SC(=O)NC2=O)ccc1OCC(=O)N1CCOCC1,36.8*,-5.8,-3.7,.,1.2,2.3
CCC(C(=O)N1CCCCCC1)n1nc(C)n2c(cc3occc32)c1=O (stereo not drawn),-2.6,-4.1,-9.1,2.9,-1.2,2.2
CCCCS/C(N)=N/N=C/c1cc(C)ccc1O,40.9*,99.6,9.6,-7.7,0.2,2.1
COc1ccc(C(C#N)=Cc2ccc(NC(C)=O)cc2)cc1,40.4*,.,.,.,.,1.6
COc1cc(-c2cc3nc(NCc4cccc(Cl)c4)ccn3n2)cc(OC)c1OC,3.1,.,.,.,.,15.0
CC1=C(c2ccccc2)C(=S)NC(C)(C)C1,1.9,-6.4,5.2,-0.8,0.5,-5.8
Clc1ccc(/C=N/Nc2ncnc3nc[nH]c23)cc1,19.9,2.1,-2.9,-1.7,2.2,-2.1
COCCCn1c(N)c(-c2nc3ccccc3n2C)c2nc3ccccc3nc21,15.5,99.7,-4.9,-47.2,-0.4,1.6
O=C(NNC(=O)c1csc(N2CCOCC2)n1)c1ccc(=O)[nH]c1,12.7,-0.6,6.6,.,-2.9,-1.7
Cc1ccn2c(C(=O)N/N=C\c3ccccc3[N+](=O)[O-])c(C)nc2c1,44.4*,-1.0,-4.6,-1.1,-3.5,8.8
Cc1cc(=O)oc2ccc(OCc3ccccc3)cc12,14.4,0.8,-2.4,-0.9,3.3,6.7
CCCc1cc(=O)oc2cc(OCC(=O)NC(Cc3ccc(Cl)cc3)C(=O)O)ccc12 (stereo not drawn),2.0,2.1,-5.1,-1.3,2.2,17.9
COCc1cc(=O)n2[nH]cc(-c3ccccc3)c2n1,22.8,.,-1.4,-0.2,-1.6,132.6*
CC(Sc1n[nH]c(-c2ccccc2F)n1)C(=O)Nc1ccc(S(N)(=O)=O)cc1 (stereo not drawn),2.8,-4.2,8.7,.,-1.0,2.8
CCCN1C=CC(=C/C=C(\C#N)C(=O)OCC)C=C1,.,-0.9,-22.9,-10.1,-5.7,.
CCOC(=O)C1=CN(C)C=C(C(=O)OCC)C1c1ccsc1,9.3,0.9,-4.3,i,1.8,+
